Bioassay records: PubChem BioAssay, Buhrlage Lab, Dana-Farber Cancer Institute and Novartis Institutes for BioMedical Research (Cambridge, Mass)
Only some compounds are listed: those with a hit (about 4.6% of all), similar ones and a draw of the others.
USP8 block – blocks human USP8 ubiquitin-rhodamine cleavage; purified USP8, Ub-rhodamine cleavage fluorescence, 30 min; P40818; AID 1645853; 4.2% of 47,000 active; inhibition, % at 20 µM
UCHL1 block – blocks human UCHL1 ubiquitin-rhodamine cleavage. P09936. purified UCHL1, Ub-rhodamine cleavage fluorescence. inhibition, % at 20 µM. 0.2% of 47,000 active. AID 1645859
Target sequence (P09936 whole entry, looked up): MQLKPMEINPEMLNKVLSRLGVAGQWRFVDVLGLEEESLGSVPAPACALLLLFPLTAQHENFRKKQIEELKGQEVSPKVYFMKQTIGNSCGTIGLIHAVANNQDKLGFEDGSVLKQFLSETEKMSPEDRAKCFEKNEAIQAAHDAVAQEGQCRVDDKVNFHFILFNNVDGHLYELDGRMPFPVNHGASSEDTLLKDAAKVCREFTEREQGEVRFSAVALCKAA
USP7 block – human USP7 deubiquitinase inhibition; purified USP7, Ub-rhodamine cleavage fluorescence; inhibition, % at 20 µM; 0.3% of 47,000 active
USP10 inh – blocks human USP10 ubiquitin-rhodamine cleavage; Q14694; inhibition, % at 20 µM; 1.1% of 47,000 active; AID 1645856; purified USP10, Ub-rhodamine fluorescence, 60 min
* hit, by the source's call. Rule as the data show it: active = inhibition above about 30%; inactive = the rest.

SMILES	USP8 block	UCHL1 block	USP7 block	USP10 inh
O=C(CCn1c(=O)c2ccccc2n(Cc2ccc(F)cc2Cl)c1=O)NCc1ccco1	48*	4	-8	40*
O=C(Cn1c(=O)n(-c2ccc(CC(=O)NC3CCCC3)cc2)c(=O)c2ccccc21)Nc1ccccc1[N+](=O)[O-]	80*	2	0	44*
COc1cccc(S(=O)(=O)N2CC[C@@H]3[C@H]2C(=O)N(C)[C@@H](C)C(=O)N3C)c1	32*	2	6	0
COC(=O)CCC(c1ncc(C(F)(F)F)cc1Cl)S(=O)(=O)c1ccccc1 (configuration not stated)	31*	1	4	0
Cc1c(C(=O)Nc2ccc(F)cc2)nnn1-c1cccc(F)c1	21	0	5	4
CN(C)c1cc(C(=O)NC2CC2)c2ccccc2n1	1	-3	1	1
O=C(NCc1ccco1)c1c2c(nc3ccccc13)-c1ccccc1CC2	55*	0	-8	0
Brc1ccc(-c2cn3c4ccccc4n(CCN4CCCCC4)c3n2)cc1	48*	0	-3	-6
Cn1cncc1-c1nnc([C@H]2CCN(Cc3cccc(C#N)c3)C2)o1	-17	-2	-16	-2
COc1ccc(CCNCc2cc3c(C(C)(C)C)nn(-c4ccccc4)c3[nH]c2=O)cc1OC	46*	0	4	0
CC(=O)Nc1ccc(NC(=O)C(C)Nc2ccc(Oc3ccccc3)cc2)cc1 (configuration not stated)	61*	8	-3	0
NC(=O)C(OC(=O)CSc1ccccc1)c1ccccc1 (configuration not stated)	25	2	0	3
CCOC(=O)C1=C(COc2ccc(C#N)cc2)NC(=O)NC1CC (configuration not stated)	-4	-4	-9	-4
O=C(COc1cccc(F)c1)NC(Cc1ccccc1)c1nc2ccccc2[nH]1 (configuration not stated)	73*	3	0	-3
COc1ccc(-c2onc(C)c2C)cc1S(=O)(=O)NCc1ccc(F)cc1	11	5	4	58*
CC(C)c1ccc(NC(=O)C2CCCN(S(=O)(=O)Cc3cccc(Cl)c3)C2)cc1 (configuration not stated)	-1	-3	4	7
O=C(COc1ccc(F)cc1)Nc1cc(F)c2nc(N3CCOCC3)ccc2c1	41*	-14	-17	-11
COc1ccc(C(=O)Nc2nc3n(n2)C(c2ccccc2)CC(=O)N3)cc1 (configuration not stated)	76*	3	8	17
CCOCCc1nnc(NC(=O)C(=O)c2cc(C)n(-c3ccc(F)cc3)c2C)s1	0	1	5	-1
O=C(Nc1cccc(N2CCCC2=O)c1)c1cccc2cccnc12	2	5	5	4
Cc1c(-c2noc(-c3ccco3)n2)nnn1Cc1ccccc1	2	0	-7	0
Cc1cc2n(n1)CC(C)(C(=O)NCc1ccccc1)N(c1ccc3c(c1)OCCO3)C2=O (configuration not stated)	0	-3	-6	-2
Cc1ccc(CNC(=O)C2CN(S(C)(=O)=O)c3ccccc3O2)cc1 (configuration not stated)	8	2	4	2
O=c1[nH]c(-c2ccncc2)nc2c1CCN(Cc1cccn1-c1cccnc1)C2	58*	-33	-47	-3
Cc1ccc2c(c1)N(C(=O)Cn1c(C)nc3c(c1=O)CCN(Cc1ccccc1)C3)CCO2	-4	3	0	-3
SMILES	USP8 block	UCHL1 block	USP7 block	USP10 inh
Cc1ccc(NC(=O)Cn2c(=O)n(CC(=O)NCc3ccco3)c(=O)c3ccccc32)cc1C	22	-7	-2	21
CCCNC(=O)c1ccc2nnc(C3CN(c4ncccn4)CCN3C)n2c1 (configuration not stated)	-134	-5	-6	-12
O=C(Cc1cccnc1)N[C@@H]1CC[C@@H](Oc2ccccc2)[C@@H](O)[C@@H]1O	73*	5	6	3
COc1ccc(C2C3=C(CC(C)(C)CC3=O)Nc3ccccc3N2C(=O)c2ccccc2)cc1 (configuration not stated)	-1	-2	-1	-6
CCCCC(CC)CNC(=O)CCC(=O)N1CCOCC1 (configuration not stated)	-3	0	-4	-2
COCCn1cc(NC(=O)N2CCN(c3ccccc3F)CC2)c2ccccc21	54*	1	-1	-3
CCOC(=O)c1cnc2c(cnn2C)c1NCc1cccc(C(F)(F)F)c1	37*	7	9	14
CC1(C)CC(=O)C2=C(C1)Nc1ccccc1N(C(=O)C(F)(F)F)C2c1cccs1 (configuration not stated)	89*	9	-3	-3
COc1ccc2c(C)c(CC(=O)N3CCC[C@H]3C(=O)O)c(=O)oc2c1	1	5	7	1
Cc1noc(/C=C/Nc2ccc(OC(F)(F)F)cc2)c1[N+](=O)[O-]	41*	-2	8	10
Cc1ccc(NC(=O)C2CCCN(c3cc(=O)n(C)c(=O)n3C)C2)cc1C (configuration not stated)	-6	-2	0	-1
O=C(COc1ncnc2ccccc12)Nc1ccc2c(c1)OC1(CCCC1)O2	58*	8	-4	10
CC(=O)c1ccc(NC(=O)CSc2nc(-c3ccccc3)nc3c2COC(C)(C)C3)cc1	3	2	10	34*
COc1ccc(NC(=O)CC(c2ccccc2)c2ccccc2)cc1S(=O)(=O)N1CCOCC1	-5	0	0	-2
CC(OC(=O)c1cc(S(=O)(=O)Nc2ccccc2F)ccc1Cl)C(=O)Nc1ccc([N+](=O)[O-])cc1C(F)(F)F (configuration not stated)	-97	6	2	36*
CC(C)(C(=O)N1CCC2(CC1)NC(=O)c1ccccc1N2)c1ccc(Cl)cc1	-1	-1	-2	3
Cc1cnnn1-c1ccc(C(=O)Nc2ccccc2F)cc1	1	3	5	-2
NC(=O)C1CCN(CCOc2ccc(-c3[nH]ncc3-c3ccc(Cl)cc3)c(O)c2)CC1	77*	0	-2	-3
Cn1c(CCNC(=O)c2[nH]nc3c2CCc2ccccc2-3)nc2ccccc21	59*	-2	-1	18
O=C(Nc1noc(-c2ccccc2)n1)c1ccc(Br)cc1	38*	0	8	18
COC(=O)c1ccc2c(=O)n(CCCCCC(=O)NCCc3ccccc3Cl)c(=O)[nH]c2c1	43*	0	15	53*
O=C(Cn1c(=O)c2ccccc2c2ccccc21)Nc1ccc2c(c1)OCO2	87*	9	27	42*
CCN1C[C@H]2CCN(C(=O)Nc3ccccc3Cl)CC[C@H]2S1(=O)=O	1	-1	-2	-2
O=c1cc(CNc2ccc(Br)cc2)nc2nc(-c3ccccc3)[nH]n12	45*	-65	-40	-8
O=C(Cc1ccc(-n2c(=O)c3ccccc3n(Cc3cccc([N+](=O)[O-])c3)c2=O)cc1)NC1CCCC1	26	8	18	36*
Cc1ncc(CO)c2c1Oc1nc(-c3cccc(Cl)c3)nc(SCC(=O)N3CCCCC3)c1C2	50*	15	39*	37*
Cc1nc(N2CCCCC2)ncc1-c1cc(=O)[nH]c(N2CCC(C)CC2)n1	6	-1	2	4
